In PubChem BioAssay AID793 (The Scripps Research Institute Molecular Screening Center, 2007):
The campaign covered roughly 140,000 compounds. About 1,400 (1%) were called active. Many of the other results were omitted from the sample, so actives are more common in it than they were. Unmarked numbers belong to inactive results. No stated cut-off is given here; in the data, active means inhibition above about 17%; inactive means the rest.

These compounds were tested against Neuropeptide Y receptor type 2 (Homo sapiens) (UniProt P49146) (assay: NPY-Y2 receptor antagonists, primary screen, cell-based (AID 793;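 further: 0% = vehicle with agonist challenge and 100% = reference antagonist with challenge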)). Settings: NPY-Y2 expressing cells, antagonist mode; at 2.7 µM; stronger effect = higher value.
Sequence of Neuropeptide Y receptor type 2 (Homo sapiens) (P49146 whole entry, looked up): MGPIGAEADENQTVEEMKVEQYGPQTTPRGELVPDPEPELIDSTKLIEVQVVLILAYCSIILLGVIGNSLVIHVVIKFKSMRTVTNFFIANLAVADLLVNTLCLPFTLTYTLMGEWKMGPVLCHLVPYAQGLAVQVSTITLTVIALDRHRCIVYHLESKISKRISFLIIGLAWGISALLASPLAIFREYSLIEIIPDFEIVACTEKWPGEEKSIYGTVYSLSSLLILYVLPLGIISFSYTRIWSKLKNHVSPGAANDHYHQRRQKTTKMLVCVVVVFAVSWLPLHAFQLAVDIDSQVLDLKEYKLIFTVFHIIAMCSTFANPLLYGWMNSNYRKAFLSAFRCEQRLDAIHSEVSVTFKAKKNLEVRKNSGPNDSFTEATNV
Work on Cc1cc(C)cc(OCC(=O)Nc2nc3ccc([N+](=O)[O-])cc3s2)c1 yielded an inhibition of 1.9%. Cc1cc(C(=O)N/N=C/c2cc([N+](=O)[O-])cc(C)c2O)n[nH]1 was tested, and the inhibition was 9.9%. Compound Cc1ccsc1C(=O)N/N=C/c1ccc([N+](=O)[O-])cc1 has an inhibition of 1.67%. With Cc1ccc(S(=O)(=O)N(Cc2ccc(Cl)cc2)c2ccccc2C(=O)NCc2cccnc2)cc1 the inhibition was 35% (active). With O=C(O)/C(=C/c1cccnc1)NC(=O)c1ccccc1 the inhibition was 0.95%. In the case of CC(C)CNC(=S)NC(=O)c1ccc(Cl)cc1, the inhibition was 6.88%. COCc1nc2ccccc2n1Cc1ccccc1Br gave an inhibition of 4.55%. Compound CC(C)C(c1nnnn1CCc1ccccc1)N1CCN(C(=O)c2ccco2)CC1 (stereo not drawn) has an inhibition of 3.59%. With O=C(/C=C/c1cnc2ccccc2n1)NC1CCCCCC1 the inhibition was 5.1%. For COc1ccc(-c2nn(-c3ccccc3)cc2C(=O)Nc2nccs2)cc1OC, the inhibition was 17.6% (active). In the case of C=CCNCCCCOc1ccccc1, the inhibition was 28.3% (active). C/C(Cc1ccccc1)=N\NC(=O)CNC(=O)c1cccc(Br)c1 gave an inhibition of 2.91%. In the case of N#Cc1c(NC(=O)CCCN2C(=O)c3ccccc3C2=O)oc(-c2ccccc2)c1-c1ccccc1, the inhibition was 20.4% (active). With CCCC(C)C(=O)OCC(=O)Nc1c(Br)cc(C)cc1Br (stereo not drawn) the inhibition was 3.68%. For CCCCN(CC)C(=S)Nc1ccc2nc3n(c(=O)c2c1)CCCCC3, the inhibition was 3.37%. COc1ccc(C(CC(=O)O)NC(=O)Cc2ccccc2)cc1 (stereo not drawn) gave an inhibition of 0.31%. COc1ccccc1N(C(=O)Cn1nnc2ccccc21)C(C(=O)NCc1ccco1)c1ccc(C)o1 (stereo not drawn) was tested, and the inhibition was 26.2% (active). Cc1ccc(NC(=O)CCOc2ccccc2)cc1S(=O)(=O)Nc1ccccc1Cl gave an inhibition of 0.14%. Compound COc1ccc(OC)c2c(N)c(C#N)c(C(F)(F)C(F)(F)F)nc12 has an inhibition of -1.33%. Compound O=C(CCN1C(=O)c2ccccc2C1=O)Nc1ccncc1 has an inhibition of 1.5%. Compound O=C(NCCCO)/C(=C\C=C\c1ccccc1)NC(=O)c1ccccc1Cl has an inhibition of 1.12%. Compound O=C(C(=O)N1CCc2ccccc2C1)N1CCc2ccccc2C1 has an inhibition of -0.59%. C/C(N)=C(/C#N)C(=O)COC(=O)c1cc(-c2ccc(C)cc2)nc2ccccc12 gave an inhibition of -0.91%. CCOc1ccc(C(=O)Nc2nccs2)cc1[N+](=O)[O-] showed an inhibition of -0.69%. CCCC(O)(CCC)C(=O)NN(C(=O)CCl)c1cccc(C)c1 was tested, and the inhibition was 8.32%. With O=C(Nc1ccccc1)N1CCN(Cc2ccccc2)CC1 the inhibition was 0.29%. In the case of CCC[C@@H]1C[C@@]1(CCC)[C@@H](NC(=O)c1ccccc1)c1ccc(C(=O)OC)cc1, the inhibition was 6.17%. COc1ccc2c(c1)C(C)=CC(C)(C)N2C(=O)Nc1ccccc1 was tested, and the inhibition was 0.85%.
